# Tests used:
# Experiment in all cases: yeast three-hybrid, YBZ-1, SC-Leu-His + 0.5 mM 3-AT, 4 days
# Settings in all cases: tags: N-Gal4 AD-HA kept; label: inside an RPR1-promoter hybrid RNA with tandem MS2 sites; ssRNA
# [1] = target: PUM1 PUF domain R3-YFV (Homo sapiens, UniProt Q14671 828-1176, C935Y;R936F;Q939V)
# In short: (§1)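 Pumilio-1 PUF domain libraries, randomized at the three base-contacting residues of each repeat, were co-expressed with matching RNA elements from a centromeric plasmid in strain YBZ-1, which carries a LexA–MS2 coat fusion and a HIS3 reporter. Transformants grew for four days on SC-Leu (input) or on SC-Leu-His + 0.5 mM 3-AT (selection), and the repeat regions were PCR-amplified and Illumina-sequenced. The interaction score is the log change in variant frequency from input to selection. That logarithm is base 2, with a pseudocount of 1 where a variant was absent.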
# [2] = target: PUM1 PUF domain R3-LFN (Homo sapiens, UniProt Q14671 828-1176, C935L;R936F;Q939N)
# PUM1 PUF domain R3-LFN, sequence (Q14671 828-1176 C935L/R936F/Q939N): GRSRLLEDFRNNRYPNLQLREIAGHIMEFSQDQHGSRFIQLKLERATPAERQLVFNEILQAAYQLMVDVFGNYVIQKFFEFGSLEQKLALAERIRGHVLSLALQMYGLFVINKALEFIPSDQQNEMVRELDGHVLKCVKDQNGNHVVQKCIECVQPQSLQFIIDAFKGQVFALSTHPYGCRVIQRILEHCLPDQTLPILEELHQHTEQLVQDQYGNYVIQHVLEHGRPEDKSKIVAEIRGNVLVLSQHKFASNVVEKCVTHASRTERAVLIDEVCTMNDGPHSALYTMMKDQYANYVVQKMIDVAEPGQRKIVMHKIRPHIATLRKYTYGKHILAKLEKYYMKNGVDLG
# In short: as §1
# [3] = target: PUM1 PUF domain R8-LFN (Homo sapiens, UniProt Q14671 828-1176, N1122L;Y1123F;Q1126N)
# PUM1 PUF domain R8-LFN, sequence (Q14671 828-1176 N1122L/Y1123F/Q1126N): as the sequence (Q14671 828-1176 C935L/R936F/Q939N) above, with L108C, F109R, N112Q, N295L, Y296F, Q299N counted along it
# In short: as §1
# [4] = target: PUM1 PUF domain R3-RTA (Homo sapiens, UniProt Q14671 828-1176, C935R;R936T;Q939A)
# PUM1 PUF domain R3-RTA, sequence (Q14671 828-1176 C935R/R936T/Q939A): as the sequence (Q14671 828-1176 C935L/R936F/Q939N) above, with L108R, F109T, N112A counted along it
# In short: as §1
# [5] = target: PUM1 PUF domain R4-RVF (Homo sapiens, UniProt Q14671 828-1176, N971R;H972V;Q975F)
# PUM1 PUF domain R4-RVF, sequence (Q14671 828-1176 N971R/H972V/Q975F): as the sequence (Q14671 828-1176 C935L/R936F/Q939N) above, with L108C, F109R, N112Q, N144R, H145V, Q148F counted along it
# In short: as §1
# [6] = target: PUM1 PUF domain R5-PRV (Homo sapiens, UniProt Q14671 828-1176, C1007P;Q1011V)
# PUM1 PUF domain R5-PRV, sequence (Q14671 828-1176 C1007P/Q1011V): as the sequence (Q14671 828-1176 C935L/R936F/Q939N) above, with L108C, F109R, N112Q, C180P, Q184V counted along it
# In short: as §1
# PUM1 PUF domain R3-YFV, sequence (Q14671 828-1176 C935Y/R936F/Q939V): as the sequence (Q14671 828-1176 C935L/R936F/Q939N) above, with L108Y, N112V counted along it
sequence,measurement,setting,value
GGCUAGAACUAGUGGAUCCCCCGGCGCCCGGCGGCUCGAGCCCGGGUAAGUGUAAGUAGUCUGCAUGCCGCCGGGCGCCAUGCCUGCAGGUCGACUCUAGAAAACAUG,binding signal,[1],4.24 log2 enrichment (interaction score)
same,binding signal,[2],5.99 log2 enrichment (interaction score)
GGCUAGAACUAGUGGAUCCCCCGGCGCCCGGCGGCUCGAGCCCGGGUAAGCGUAAAUAGUCUGCAUGCCGCCGGGCGCCAUGCCUGCAGGUCGACUCUAGAAAACAUG,binding signal,[3],2.16 log2 enrichment (interaction score)
GGCUAGAACUAGUGGAUCCCCCGGCGCCCGGCGGCUCGAGCCCGGGUAAGUGUAAUUAGUCUGCAUGCCGCCGGGCGCCAUGCCUGCAGGUCGACUCUAGAAAACAUG,binding signal,[4],3.27 log2 enrichment (interaction score)
same,binding signal,[1],0.45 log2 enrichment (interaction score)
GGCUAGAACUAGUGGAUCCCCCGGCGCCCGGCGGCUCGAGCCCGGGUAAGUGUAAAUAGUCUGCAUGCCGCCGGGCGCCAUGCCUGCAGGUCGACUCUAGAAAACAUG,binding signal,[3],0.52 log2 enrichment (interaction score)
same,binding signal,[1],1.56 log2 enrichment (interaction score)
same,binding signal,[5],2.93 log2 enrichment (interaction score)
same,binding signal,[6],3.15 log2 enrichment (interaction score)

# Source: article PMC8384837, “Expanding the binding specificity for RNA recognition by a PUF domain”
